SMILES strings stand for the structures. Records with an inconclusive call do not appear. Activity calls are given as the source filed them. The call rests on the fitted dose curve; in most records, active means well fitted activation curve with a large enough effect; inconclusive means small, poorly fitted or top-dose-only effect; inactive means no such curve, though single readings can be large or run the other way.
Potency means the concentration at half of the fitted maximal effect.

Chain of Cellular tumor antigen p53 (Homo sapiens) (P04637 whole entry, looked up): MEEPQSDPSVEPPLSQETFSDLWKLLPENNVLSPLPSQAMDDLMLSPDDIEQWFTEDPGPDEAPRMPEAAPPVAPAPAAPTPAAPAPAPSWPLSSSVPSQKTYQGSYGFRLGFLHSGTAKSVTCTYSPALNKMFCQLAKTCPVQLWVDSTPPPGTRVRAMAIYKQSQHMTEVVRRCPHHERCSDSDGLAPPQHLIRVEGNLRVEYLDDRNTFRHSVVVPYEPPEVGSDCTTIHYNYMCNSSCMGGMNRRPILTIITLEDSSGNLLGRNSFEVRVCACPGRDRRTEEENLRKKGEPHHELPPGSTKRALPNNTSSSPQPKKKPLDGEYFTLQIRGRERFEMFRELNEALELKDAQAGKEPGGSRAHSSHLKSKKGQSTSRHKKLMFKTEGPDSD

The target in this assay is Cellular tumor antigen p53 (Homo sapiens) (UniProt P04637). In words: Primary qHTS for small molecule compounds that upregulate eGFP-tagged delta133p53alpha (in N-terminal) cells. (AID 2060322). Further: nearly all actives have a fitted effect of over 75% in size.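 On activation: series mostly up to about 56 µM; 0% = DMSO vehicle and 100% = reference activator.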 As to conditions: NCI-H358 eGFP-delta133p53alpha fluorescence, 24 h; activation: active compounds read high. The procedure, abridged:
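NCI-H358 cells pre-induced 24 h with 10 ng/ml doxycycline to express N-terminal eGFP-delta133p53alpha, then dosed 24 h at 37C without doxycycline; fixed, Hoechst-stained, GFP intensity by laser scanning cytometry, normalized to DMSO (0%) and 57.5 uM 5-azacytidine (100%).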
For orientation: In qHTS, concentration-response curves come from the screen itself.
On to `CC(=O)[C@@H]1CC[C@]2(C(=O)O)CC[C@]3(C)C(CCC4[C@@]5(C)CC[C@H](O)C(C)(C)C5CC[C@]43C)C12` (stereo not given in full), for which the activation was 8.4% (inactive).
Regarding `Cc1nc2ccc(Oc3ccc(F)cc3)cc2c(=O)n1C[C@H]1CCCN(C(C)C)C1`, the activation was -12.4% (inactive).
Consider `COC1OC(OC)C(O)(CCC2(C)C(C)CCC3(C)C2CC(O)C(O)C32CO2)C1O` (stereo not given), for which the activation was 0.763% (inactive).
On to `COC(=O)C1=CO[C@@H](O[C@@H]2O[C@H](CO)[C@@H](O)[C@H](O)[C@H]2O)[C@@H]2[C@@H](C)[C@@H](OC(=O)/C=C/c3ccccc3)[C@@H](O)[C@H]12`, for which the activation is -5.34% (inactive).
For the molecule `CC1(C)CCC2(C(=O)O)CCC3(C)C(=CCC4C5(C)CCC(O)C(C)(CO)C5C(O)CC43C)C2C1` (stereo not given), the activation is -18.8% (inactive).
Regarding `Cc1cnn(-c2ccccc2)c1NC(=O)COCc1ccccc1`, the activation is 0.333% (inactive).
With `CC(=O)c1c(C)cc(O[C@@H]2O[C@H](CO)[C@@H](O)[C@H](O)[C@H]2O)cc1O`, the activation was -9.92% (inactive).
`COC(=O)N1CCC(n2ncc3c(N4CCOCC4)nc(-c4ccc(NC(=O)Nc5ccc(CO)cc5)cc4)nc32)CC1`: the Potency is 21.3 µM (active).
With `COc1c(C)c(OCC=C(C)C)cc2c1COC2=O`, the activation is -0.763% (inactive).
In the case of `CC1=C2C(=O)C=C(CO[C@@H]3O[C@H](CO)[C@@H](O)[C@H](O)[C@H]3O)[C@@H]2[C@H]2OC(=O)[C@H](C)[C@@H]2CC1`, the activation was -19.6% (inactive).
Same read-out and setting: then `C=C(C(=O)O)C1CC(O)C2(C)CCCC(=C)C2C1` (stereo not given), with 3.82% (inactive).
Same read-out and setting: then `CC1(C)[C@@H](O)CC[C@]2(C)[C@H]3CC=C4[C@@H]5C[C@](C)(C(=O)O)CC[C@]5(C)CC[C@@]4(C)[C@]3(C)CC[C@@H]12`, with 7% (inactive).
As for `CC1(C)CCC[C@@]2(C)C1[C@H](OC(=O)/C=C/C=C/C(=O)O)C=C1COC(=O)[C@@]12O` (stereo not given in full), the activation was -13% (inactive).
On to `CC12CCC(OC3OC(CO)C(O)C(OC4OC(CO)C(O)C(O)C4O)C3O)CC1=CCC1C2CCC2(C)/C(=C3/COC(=O)C3)CCC12O` (stereo not given), for which the activation is -13% (inactive).
Same read-out and setting: then `CC/C=C\[C@H](O)[C@H](O)C1=C(C)C(=O)[C@]2(O1)C(=O)N[C@@](OC)(C(=O)c1ccccc1)[C@@H]2O`, with -6.87% (inactive).
Turning to `C=CC[N+]1([C@H]2C[C@H]3[C@@H]4CC[C@H]5C[C@H](OC(C)=O)[C@@H](N6CCCCC6)C[C@]5(C)[C@H]4CC[C@]3(C)[C@H]2OC(=O)CC)CCCCC1`, the activation is -3.67% (inactive).
In the case of `C=C1CC2OC(=O)C(COC)C2C(OC(=O)/C(C)=C\C)CC2(C)OC1=CC2=O` (stereo not given), the Potency was 14.8 µM (active).
Take `C=C1C[C@]23C[C@H]1CC[C@H]2[C@]1(C)CCC[C@@](C)(C(=O)O)[C@H]1[C@@H]3C(=O)O`: the activation was -8.04% (inactive).
For the molecule `c1cc(-c2cc(C3CCNCC3)[nH]n2)ccn1`, the activation was 1.79% (inactive).
For `O=C(/C=C/c1ccc(O)cc1)N[C@@H](Cc1ccc(O)cc1)C(=O)O`, the activation is 2.29% (inactive).
In the case of `C=C1Cc2c(Cl)cc3[nH]c4c5c3c2[C@@]2(O)[C@@H]1C[C@@H]2C(C)(C)O[C@H]5C1CC[C@@]2(O)[C@@]35O[C@@H]3[C@H]3OC(C)(C)[C@H]3O[C@H]5CC[C@]2(C)[C@@]41C` (stereo not given in full), the activation is -14.5% (inactive).
Turning to `C/C=C(\C)C(=O)O[C@@H](C)[C@H]1CC[C@]2(O)C3CCC4C[C@@H](OC5CC(OC)C(OC6CC(OC)C(OC7CC(OC)C(OC8OC(C)C(OC9OC(CO)C(O)C(O)C9O)C(OC)C8O)C(C)O7)C(C)O6)C(C)O5)CC[C@]4(C)C3[C@H](O)[C@@H](O)[C@]12C` (stereo not given in full), the activation is 8.04% (inactive).
For `Cc1cn2cc(CC(=O)N3CCC4(CC3)CN(Cc3ccc(-n5nccn5)cc3Cl)C4)nc2s1`, the activation was -8.93% (inactive).
As to `CCC(C)C(=O)OC[C@H]1O[C@H](O[C@H]2O[C@H](CO)[C@@H](O)[C@H](O)[C@H]2O)[C@H](O)[C@@H](O)[C@@H]1O` (stereo not given in full), the activation is 1.53% (inactive).
For the molecule `COC(=O)CC[C@@H](C)C1CCC2C3CCC4C[C@H](OC(C)=O)CCC4(C)C3C[C@H](O)C21C` (stereo not given in full), the activation is 3.67% (inactive).
As for `CC(=O)CCC1=C(C)C(O[C@@H]2O[C@H](CO)[C@@H](O)[C@H](O)[C@H]2O)C(O)CC1(C)C` (stereo not given in full), the activation was -3.82% (inactive).
As for `O=C(CCC1CCN(Cc2ccccc2)CC1)c1ccc2c(c1)NCCCC2`, the activation is 6.33% (inactive).
For the molecule `CC1OC(OC2C(OC3C(O[C@H]4CC[C@@]5(C)C(CC[C@]6(C)C5CC=C5C7CC(C)(C)CC(O)[C@]7(C)CC[C@]56C)C4(C)C)OC(C(=O)O)C(O)C3O)OCC(O)C2O)C(O)C(O)C1O` (stereo not given in full), the activation was 3.57% (inactive).
Turning to `CC(=O)C=C=C1C(C)(C)CC(O)CC1(C)O[C@@H]1O[C@H](CO[C@H]2OC[C@](O)(CO)[C@H]2O)[C@@H](O)[C@H](O)[C@H]1O` (stereo not given in full), the activation is -14.3% (inactive).
With `CC1OC(O[C@H]2CC[C@@]3(C)C(CC[C@]4(C)C3CC=C3C5CC(C)(C)CC[C@]5(C(=O)OC5OC(CO)C(OC6OC(COC7OCC(O)C(O)C7O)C(O)C(O)C6O)C(O)C5O)CC[C@]34C)C2(C)C)C(O)C(O)C1OC1OCC(OC2OCC(O)C(O)C2O)C(O)C1O` (stereo not given in full), the activation was -15.3% (inactive).
Consider `COc1cccc(NCCC2(c3ccccc3)CC(C)(C)OC(C)(C)C2)c1`, for which the Potency is 21.7 µM (active).
With `CC(C)C1NC(=O)C2CCCN2C1=O` (stereo not given), the activation is 8.93% (inactive).
On to `COc1cc2c(c(OC)c1CC=C(C)C)C[C@H](c1ccc(O)c(CC=C(C)C)c1O)CO2`, for which the activation was -7.14% (inactive).
As to `CC1CCC2(C(=O)OC3OC(CO)C(O)C(O)C3O)CCC3(C)C(=CCC4C5(C)CCC(O)C(C)(CO)C5CCC43C)C2C1(C)O` (stereo not given), the activation is -6.87% (inactive).
Regarding `Cc1cc(-c2ncc(-c3cccnc3)cc2/C=C/c2ccccc2)cnc1-c1cccnc1`, the activation was 15.7% (inactive).
For the molecule `COC(=O)/C=C/C=C/C(=O)OC1C=C2COC(=O)C2(O)C2(C)CCCC(C)(C)C12` (stereo not given), the activation was -4.58% (inactive).
For the molecule `CC(=O)OC1C(O)C(C)(O)C(/C=C/C(=O)O)C2(C)CCCC(C)(C)C12` (stereo not given), the activation is -17.6% (inactive).
As for `CCOc1ccc(-n2c(C(C)N(Cc3cccnc3)C(=O)Cc3ccc(F)c(C(F)(F)F)c3)nc3ncccc3c2=O)cc1` (stereo not given), the Potency was 19 µM (active).
With `O=S(=O)(c1ccccc1)c1cnc2c(N3CCNCC3)cccc2c1`, the activation was 27% (inactive).
In the case of `Cc1ncc([N+](=O)[O-])n1C[C@H](O)CN1CCOCC1`, the activation was 2.33% (inactive).
